# In PubChem BioAssay (NCATS):
# Results filed as inconclusive are left out. A call without a number means that no potency is given here. Unmarked numbers belong to inactive results. Activity calls are given as the source filed them. Unless noted, calls come from the whole dose curve; as a rule, active = well fitted curve in the direction sought with a large enough effect; inconclusive = small, poorly fitted or top-dose-only effect, or another doubt; inactive = no such curve, though single readings can be large; an effect the other way counts as inactive or inconclusive.
# Key:
# [1] = molecular target: ATP-dependent 6-phosphofructokinase (Trypanosoma brucei brucei) (UniProt O15648); assay: qHTS Assay to Find Inhibitors of T. brucei phosphofructokinase: hit validation (AID 492961);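 note: luminescence reports ADP formed as PFK phosphorylates fructose-6-phosphate with ATP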
# ATP-dependent 6-phosphofructokinase (Trypanosoma brucei brucei), sequence (O15648 whole entry, looked up): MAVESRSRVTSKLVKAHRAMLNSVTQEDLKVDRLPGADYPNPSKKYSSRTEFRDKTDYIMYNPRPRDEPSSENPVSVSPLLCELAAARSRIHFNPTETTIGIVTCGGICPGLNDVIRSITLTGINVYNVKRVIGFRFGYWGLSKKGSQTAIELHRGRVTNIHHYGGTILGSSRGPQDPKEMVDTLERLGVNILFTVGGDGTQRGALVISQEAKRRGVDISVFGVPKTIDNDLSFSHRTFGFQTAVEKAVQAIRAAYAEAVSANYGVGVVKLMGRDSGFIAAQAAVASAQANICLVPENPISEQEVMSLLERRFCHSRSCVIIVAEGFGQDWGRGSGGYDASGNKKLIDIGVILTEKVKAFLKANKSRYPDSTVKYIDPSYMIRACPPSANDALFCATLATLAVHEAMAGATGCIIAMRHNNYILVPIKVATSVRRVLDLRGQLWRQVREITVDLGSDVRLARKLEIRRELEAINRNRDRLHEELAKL
# Outline: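 Compounds titrated; %activity normalized to 0x and 1x enzyme controls, curve-fitted. Readout: ADP-Glo luminescence after 45 min room-temperature reaction of 1.25 nM PFK, 0.1 mM ATP, 0.5 mM F6P, pH 8.0.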
# 3D7 = assay: qHTS profiling for inhibitors of Plasmodium falciparum proliferation (AID 504749); note: nearly all actives have a fitted effect of over 60% in size; note: potency is the fitted concentration of half-maximal effect; settings: P. falciparum in erythrocytes, SYBR Green DNA, 72 h; series mostly up to 28.7 µM
# Outline: (§1)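 SYBR Green fluorescence (ex 485 nm, em 535 nm) reports parasite DNA after 72 h compound exposure of infected red cells at 0.3% parasitemia, 2.5% hematocrit; signal normalized to 0.29 uM artemisinin and vehicle wells.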
# AS120 = assay: as above; settings: P. falciparum in erythrocytes, SYBR Green DNA, 72 h; series mostly up to 28.7 µM
# Outline: as §1
# CP185 = assay: as above; settings: P. falciparum in erythrocytes, SYBR Green DNA, 72 h; series mostly up to 28.7 µM
# Outline: as §1
# CP192 = assay: as above; settings: P. falciparum in erythrocytes, SYBR Green DNA, 72 h; series mostly up to 28.7 µM
# Outline: as §1
# CP194 = assay: as above; settings: P. falciparum in erythrocytes, SYBR Green DNA, 72 h; series mostly up to 28.7 µM
# Outline: as §1
# CP201 = assay: as above; settings: P. falciparum in erythrocytes, SYBR Green DNA, 72 h; series mostly up to 28.7 µM
# Outline: as §1
# CP203 = assay: as above; settings: P. falciparum in erythrocytes, SYBR Green DNA, 72 h; series mostly up to 28.7 µM
# Outline: as §1
# CP238 = assay: as above; settings: P. falciparum in erythrocytes, SYBR Green DNA, 72 h; series mostly up to 28.7 µM
# Outline: as §1
# CP247 = assay: as above; settings: P. falciparum in erythrocytes, SYBR Green DNA, 72 h; series mostly up to 28.7 µM
# Outline: as §1
# CP262 = assay: as above; settings: P. falciparum in erythrocytes, SYBR Green DNA, 72 h; series mostly up to 28.7 µM
# Outline: as §1
# CP266 = assay: as above; settings: P. falciparum in erythrocytes, SYBR Green DNA, 72 h; series mostly up to 28.7 µM
# Outline: as §1
# CP268 = assay: as above; settings: P. falciparum in erythrocytes, SYBR Green DNA, 72 h; series mostly up to 28.7 µM
# Outline: as §1
# CP286 = assay: as above; settings: P. falciparum in erythrocytes, SYBR Green DNA, 72 h; series mostly up to 28.7 µM
# Outline: as §1
# CP305 = assay: as above; settings: P. falciparum in erythrocytes, SYBR Green DNA, 72 h; series mostly up to 28.7 µM
# Outline: as §1
# CP335 = assay: as above; settings: P. falciparum in erythrocytes, SYBR Green DNA, 72 h; series mostly up to 28.7 µM
# Outline: as §1
# DFO2036 = assay: as above; settings: P. falciparum in erythrocytes, SYBR Green DNA, 72 h; series mostly up to 28.7 µM
# Outline: as §1
# DIV30 = assay: as above; settings: P. falciparum in erythrocytes, SYBR Green DNA, 72 h; series mostly up to 28.7 µM
# Outline: as §1
# PC49 = assay: as above; settings: P. falciparum in erythrocytes, SYBR Green DNA, 72 h; series mostly up to 28.7 µM
# Outline: as §1
# [2] = AP1 Signaling Pathway (AID 357; active = well fitted curve in either direction with a large enough effect, not every such curve was filed as active;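 note: ME-180 reporter cells stimulated with EGF at its EC50 level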); settings: ME-180 (cervical carcinoma) AP-1-bla reporter, EGF-induced, beta-lactamase ratio, 5 h
# Outline: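 Modulation of EGF-driven AP-1 transcription was assessed with a beta-lactamase reporter in ME-180 cells. Compound and EC50 EGF were co-incubated 5 hours at 37 °C before 2.5-hour CCF4 loading at room temperature and dual-emission reading.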
structure (smiles),measurement,setting,value
CCCCC(=O)N(Cc1ccc(-c2ccccc2-c2nn[nH]n2)cc1)C(C(=O)O)C(C)C (stereo unspecified),outcome,[1],inactive
same,Potency,3D7,inactive
same,Potency,AS120,inactive
same,Potency,CP185,inactive
same,Potency,CP192,inactive
same,Potency,CP194,inactive
same,Potency,CP201,inactive
same,Potency,CP203,inactive
same,Potency,CP238,inactive
same,Potency,CP247,inactive
same,Potency,CP262,inactive
same,Potency,CP266,inactive
same,Potency,CP268,inactive
same,Potency,CP286,inactive
same,Potency,CP305,inactive
same,Potency,CP335,6.01 µM (active)
same,Potency,DFO2036,inactive
same,Potency,DIV30,inactive
same,Potency,PC49,inactive
CCOC(=O)CCC(=O)O[C@H]1[C@H](O[C@@H]2[C@@H](C)[C@H](O[C@H]3C[C@@](C)(OC)[C@@H](O)[C@H](C)O3)[C@@H](C)C(=O)O[C@H](CC)[C@@](C)(O)[C@H](O)[C@@H](C)C(=O)[C@H](C)C[C@@]2(C)O)O[C@H](C)C[C@@H]1N(C)C,"activity change, negative = inhibition",[2]; at 17.2 µM (top of the series),-0.678%
CN1CCN(CCC=C2c3ccccc3Sc3ccc(S(=O)(=O)N(C)C)cc32)CC1,"activity change, negative = inhibition",[2]; at 38 µM (top of the series),18.8%
